Among the test systems are SK-MEL-2 melanoma; EKVX NSCLC; SN12C renal; UO-31 renal; TK-10 renal; ACHN renal; CAKI-1 renal; A498 renal; CCRF-CEM leukemia; SR leukemia; RPMI-8226 leukemia; OVCAR-8 ovarian; OVCAR-5 ovarian; OVCAR-4 ovarian; SK-OV-3 ovarian; IGROV1 ovarian; OVCAR-3 ovarian; HS 578T breast; NCI/ADR-RES ovarian.
Holding throughout (assay): NCI-60 one-dose screen, 48 h (100 = growth as untreated, 0 = no growth, -100 = all killed)
Common to all, as to conditions: 10 µM unless noted

About 83,000 compounds went through this panel and 20% of them were active in at least one assay; those are over-represented in the sample as a whole.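 Negative percent growth values reflect cell death: -40 means 40% of the cells present at the start died, and -100 means all died.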 Unmarked numbers belong to inactive results. The source made the active and inactive calls. The calls were made as follows: active = growth percent below 10; inactive = the rest.

On to `Cc1cc(NCCCCNc2ccnc3cc(Cl)ccc23)nc(Nc2ccc(C(=O)N3CCCCC3)cc2)n1`, for which the growth in the assay on SK-MEL-2 melanoma is -63.1% (active); with EKVX NSCLC, 41.1%; with SN12C renal it was 29.6%; in the assay with UO-31 renal it was 33.5%; in the assay on TK-10 renal, -49.2% (active); in the assay with ACHN renal it was -4.47% (active). Besides, the growth in the assay with CAKI-1 renal is 79.5%; in the assay with A498 renal it was 53.4%; in the assay on CCRF-CEM leukemia, -20% (active); in the assay with SR leukemia, -29% (active); in the assay with RPMI-8226 leukemia, -35.8% (active); with OVCAR-8 ovarian, 7.65% (active). Further, the growth was 82.7% in the assay with OVCAR-5 ovarian; 34.8% in the assay on OVCAR-4 ovarian; 97.2% in the assay on SK-OV-3 ovarian; 29.8% with IGROV1 ovarian; 8.51% (active) with OVCAR-3 ovarian; -28.9% (active) with HS 578T breast. For the same compound, in the assay with NCI/ADR-RES ovarian, the growth is 47.5%.
`CCC(CO)Nc1nc2ccc(Cl)cc2c2ccccc12` (stereo not given): the growth in the assay with SK-MEL-2 melanoma is 84.1%; in the assay on EKVX NSCLC, 47.9%; in the assay on SN12C renal it was 71.1%; with UO-31 renal, 39.5%; in the assay with TK-10 renal, 54.3%; in the assay on ACHN renal it was 73.9%. Further, the growth in the assay with CAKI-1 renal was 40.9%; in the assay on A498 renal, -19% (active); in the assay with CCRF-CEM leukemia it was 56.5%; in the assay with SR leukemia, 26.9%; in the assay on RPMI-8226 leukemia, 66.6%; in the assay on OVCAR-8 ovarian, 75.1%. Moreover, the growth in the assay with OVCAR-5 ovarian was 66.9%; in the assay on SK-OV-3 ovarian, 70.7%; in the assay on IGROV1 ovarian, 58.1%; with OVCAR-3 ovarian, 62.8%; in the assay on HS 578T breast, 29.5%; in the assay with NCI/ADR-RES ovarian it was 62.4%.
`Cc1nn(-c2ccccc2)c2nc3c(c(-c4ccc(Cl)cc4)c12)CNC1(CCSCC1)N3`: the growth in the assay on SK-MEL-2 melanoma is 134%; in the assay with EKVX NSCLC, 94%; with SN12C renal, 108%; with UO-31 renal, 94.9%; with TK-10 renal, 107%; in the assay with ACHN renal it was 103%. Further, the growth is 95.4% in the assay with CAKI-1 renal; 89.1% in the assay with A498 renal; 118% in the assay with CCRF-CEM leukemia; 96.8% with SR leukemia; 109% in the assay with RPMI-8226 leukemia; 105% in the assay with OVCAR-8 ovarian. Further, the growth was 98.2% with OVCAR-5 ovarian; 98.9% in the assay on OVCAR-4 ovarian; 98.9% with SK-OV-3 ovarian; 99.1% in the assay with IGROV1 ovarian; 104% in the assay on OVCAR-3 ovarian; 99.8% in the assay with HS 578T breast. Besides, the growth in the assay on NCI/ADR-RES ovarian is 97.3%.
Regarding `Cc1ccc2nc3ccccc3c(NCc3ccccc3)c2c1`, the growth in the assay on SK-MEL-2 melanoma is 100%; with EKVX NSCLC it was 49.6%; with SN12C renal it was 25.5%; in the assay on UO-31 renal, 18.3%; in the assay on TK-10 renal it was 75.3%; in the assay with ACHN renal, 23.2%. Also, the growth in the assay on CAKI-1 renal was 35.5%; in the assay on A498 renal, 11.4%; with CCRF-CEM leukemia, 34.9%; in the assay on SR leukemia, 4.1% (active); in the assay with RPMI-8226 leukemia it was 6.82% (active); with OVCAR-8 ovarian, 33.5%. Also, the growth with OVCAR-5 ovarian was 40.4%; in the assay on OVCAR-4 ovarian, 32.8%; with SK-OV-3 ovarian it was 64.3%; in the assay on IGROV1 ovarian it was 15.8%; in the assay on OVCAR-3 ovarian, 66%; with HS 578T breast, 69.8%. For the same compound, in the assay on NCI/ADR-RES ovarian, the growth was 29.8%.
As for `COC(=O)CCC1=C(C)C2=NC1=CC1=NC(=CC3=NC(=Cc4[nH]c(/c(=C(/C)O)c4C)=C2)C(C(C)=O)=C3C)C(C)=C1CCC(=O)OC`, the growth was 102% in the assay with SK-MEL-2 melanoma; 99.7% in the assay on EKVX NSCLC; 97.8% in the assay with SN12C renal; 100% with UO-31 renal; 123% in the assay on TK-10 renal; 103% in the assay on ACHN renal. The growth was 98.8% in the assay on CAKI-1 renal; 90.1% in the assay with A498 renal; 101% in the assay on CCRF-CEM leukemia; 111% with SR leukemia; 85.7% in the assay with RPMI-8226 leukemia; 100% in the assay on OVCAR-8 ovarian. Besides, the growth is 111% in the assay on OVCAR-5 ovarian; 107% in the assay with OVCAR-4 ovarian; 95.1% in the assay with SK-OV-3 ovarian; 108% in the assay on IGROV1 ovarian; 107% in the assay with OVCAR-3 ovarian; 89.1% in the assay with HS 578T breast. In the assay with NCI/ADR-RES ovarian, the growth is 103%.
For the compound `CCn1c(C)nc2cc(C(N)=O)ccc21`, the growth was 96% in the assay with SK-MEL-2 melanoma; 142% in the assay with EKVX NSCLC; 98.1% in the assay with SN12C renal; 91.5% with UO-31 renal; 98% with TK-10 renal; 96.7% in the assay with ACHN renal. Besides, the growth in the assay on CAKI-1 renal was 143%; in the assay on A498 renal, 107%; in the assay on CCRF-CEM leukemia it was 95.4%; in the assay on SR leukemia, 104%; with RPMI-8226 leukemia, 80.9%; in the assay on OVCAR-8 ovarian, 96.2%. Besides, the growth in the assay on OVCAR-5 ovarian was 92.6%; with OVCAR-4 ovarian, 98.2%; in the assay with SK-OV-3 ovarian, 105%; in the assay on IGROV1 ovarian it was 109%; in the assay with HS 578T breast, 108%; with NCI/ADR-RES ovarian it was 97%.
Consider `CCCCOc1nc2ccccc2cc1C1CNC(=O)c2ccccc2N1` (stereo not given), for which the growth in the assay on SK-MEL-2 melanoma was 15.7%; in the assay on EKVX NSCLC, 33%; with SN12C renal it was 44.1%; with UO-31 renal it was 41.3%; in the assay on TK-10 renal, 34.3%; with ACHN renal, 46.7%. Besides, the growth in the assay with CAKI-1 renal was 42.6%; with A498 renal, -11.2% (active); in the assay with CCRF-CEM leukemia it was 12.6%; in the assay on SR leukemia it was 19.8%; in the assay on RPMI-8226 leukemia, 25.6%; with OVCAR-8 ovarian, 22.4%. Moreover, the growth in the assay with OVCAR-5 ovarian was 55.3%; with OVCAR-4 ovarian, 47.7%; in the assay on SK-OV-3 ovarian, 14.8%; in the assay on IGROV1 ovarian, 38%; with OVCAR-3 ovarian it was -9.73% (active); in the assay with HS 578T breast, 34.1%. For the same compound, the growth with NCI/ADR-RES ovarian was 3.84% (active).
Consider `COc1cccc(C(=O)NCCNc2cc(-c3cn(-c4ccccc4)nc3-c3cccc(OC)c3)ccn2)c1`, for which the growth in the assay with SK-MEL-2 melanoma was 57.2%; in the assay on EKVX NSCLC it was 69%; in the assay on SN12C renal it was 74.4%; in the assay with UO-31 renal, 39.9%; with TK-10 renal, 80.4%; in the assay on ACHN renal it was 69.8%. For the same compound, the growth is 69.2% in the assay on CAKI-1 renal; 59% in the assay on A498 renal; 25.6% in the assay on CCRF-CEM leukemia; 2.08% (active) in the assay on SR leukemia; 39.1% with RPMI-8226 leukemia; 40% with OVCAR-8 ovarian. The growth was 91.7% with OVCAR-5 ovarian; 49.6% with OVCAR-4 ovarian; 54.6% in the assay with SK-OV-3 ovarian; 74.1% with IGROV1 ovarian; 54.5% with OVCAR-3 ovarian; 61.8% in the assay on HS 578T breast. Besides, in the assay with NCI/ADR-RES ovarian, the growth is 47.2%.

The record behind these values is PubChem BioAssay (NCI).
